MARV entry inh – Marburg virus entry inhibition | Marburg virus pseudotyped entry inhibition, cell reporter | Potency, µM (highest dose often 37.8 µM), for the others: at the highest dose activity change, negative = inhibition, actives largely listed as inhibitors | hit rate 1.8% among 300,000 | AID 540276; calls by dose curve; tested in HEK293 cells; further: potency means the concentration at half of the fitted maximal effect
LASV entry inh – Lassa virus entry inhibition | Potency, µM (series often up to 37.9 µM), for the others: top-dose activity change, negative = inhibition, actives largely listed as inhibitors | hit rate 1.2% among 300,000 | Lassa virus pseudotype entry inhibition, cell reporter; calls by dose curve; tested in HEK293 cells; further: potency means the concentration at half of the fitted maximal effect; nearly all actives have a fitted effect of over 50% in size
HCMV antiviral – human cytomegalovirus inhibition; HFF cells, HCMV-luciferase reporter, 72 h; active compounds read low; activity change, negative = inhibition, % at 57.5 µM; hit rate 4.5% among 410,000; AID 1259415; in the data active means activity change below about -60%; inconclusive means no clear call, values can overlap the other calls; inactive means above about -39%
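Luciferase read-out from HCMV-luciferase-infected HFFs (MOI 1 PFU/cell) 72 h post infection at 37C; compounds added after 16 h cell attachment; activity normalized between buffer-only basal and Salinomycin (10uM) inhibitor controls.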
FMDV antiviral – antivirals against foot and mouth disease virus | Potency, µM (series often up to 57.9 µM), for the others: at the highest dose activity change, negative = inhibition, most hits filed as inhibitors | FMDV antiviral cell-based qHTS | hit rate 1.2% among 410,000; calls by dose curve; tested in HEK293T cells; further: read-out not given here; potency means the concentration at half of the fitted maximal effect; nearly all actives have a fitted effect of over 45% in size
Numbers without * were called inactive; u = inconclusive; x = not tested or not shown; [ ] = remark or other dose. Rows were chosen to be rich in hits. Some 6.2% of all compounds tested hit in one or more screens of this group. On the % scale 0 is the no-effect control and ±100 the full control effect.

SMILES | MARV entry inh | LASV entry inh | HCMV antiviral | FMDV antiviral
COC(=O)c1ccc(NCc2cc(O)ccc2O)cc1O | u | 20µM* | -7 | u
COC(=O)c1ccccc1NC(=O)C1CCN(S(=O)(=O)c2cc(C)ccc2OC)CC1 | u | -16% | u | -25%
CC(NC(=S)NC1CCC(C(C)(C)C)CC1)c1ccccc1 (configuration not stated) | x | x | -82* | -2%
N#CC1=C(N)N(c2cccc(Cl)c2)C2=C(C(=O)CCC2)C1c1cc(CN2CCOCC2)cs1 (configuration not stated) | -9%[46.1 µM] | 11%[46.1 µM] | -11 | -15%
COc1ccccc1CNS(=O)(=O)c1ccc(S(=O)(=O)NC2CC2)cc1 | -9%[46.1 µM] | 8% | u | -7%
Cc1ccc(-c2cn3nc(C)c(C)nc3n2)cc1 | 0.28µM* | u | -24 | -79%
O=C(Cc1ccc(Cl)cc1Cl)Nc1cccc(S(=O)(=O)Nc2ccccc2F)c1 | u | 7.3µM* | 9 | -8%
Cn1c(SC2=CS(=O)(=O)c3ccccc32)nc2ccccc21 | u | u | -98* | 28µM*
COc1ccc2c(c1)C(=O)C(=O)N2CCS(=O)(=O)c1ccccc1 | x | x | u | -1%
COC(=O)c1cncc(C=Cc2c(C)cc(O)cc2C)c1 | x | 3.1µM* | x | x
N#Cc1cc(NC(=O)c2ccc(Cl)cc2)ccc1Sc1ccccc1 | x | x | -83* | -11%
Cc1nn2c(N3CCN(C)CC3)cc(C(C)(C)C)nc2c1-c1ccccc1 | 10µM* | u | -67* | u
CCn1cc(C(=O)NC2CCCCC2C)c(=O)c2ccc(C)nc21 (configuration not stated) | 6% | -17% | 21 | -14%
CC[n+]1c(/C=C2/C=C(C)CC(C)(C)C2)sc2ccc(OC)cc21 | u | u | -87* | 20µM*
OC(c1cc(-c2cccc(Cl)c2)nc2ccccc12)C1CCCCN1 (configuration not stated) | 11µM* | u | -98* | u
Cc1cc(N2CCN(C)CC2)nc2ccc(NC(=O)Nc3ccc(F)cc3F)cc12 | x | u | u | 35%
Cc1ccc(NC(=O)c2sc3ccccc3c2Cl)nc1 | u | 5.8µM* | 15 | x
O=C(NC(NC1CCS(=O)(=O)C1)C(=O)c1cccs1)c1ccccc1 (configuration not stated) | 4% | 1% | 25 | -5%
O=C(COc1ccc2c(-c3ccccc3)cc(=O)oc2c1)NCC(O)c1ccccc1 (configuration not stated) | x | x | -12 | -13%
CCOc1cccc(CN2CCC(n3nccc3NC(=O)C3CCCC3)CC2)c1 | u | -4% | u | -11%
COc1ccc(/C=N/NC(=O)c2ccc(CSc3nc(C)cc(C)n3)cc2)c(OC)c1OC | 5% | 14% | u | -17%
Cc1cccc(-n2c(N)cc(=O)nc2SCC(=O)Nc2cc(C)on2)c1 | 10% | 10% | -32 | 4%
CCc1ccc(NC(=O)C(CC)Sc2nc3cc4c(cc3c(=O)n2Cc2ccco2)OCO4)cc1 (configuration not stated) | u | u | u | 0%
O=C(CCNC(=O)N1CC(=O)Nc2ccccc21)NCc1cccc(Cl)c1 | x | x | 1 | -7%
CCOc1cc(CNCc2ccncc2)cc(Br)c1OCc1ccccc1F | u | u | -70* | u
SMILES | MARV entry inh | LASV entry inh | HCMV antiviral | FMDV antiviral
O=C1C=C(c2ccc(C(=O)O)cc2)C[C@@H](c2ccc(Cl)cc2)C1 | x | x | 18 | 28%
Cc1ccc(OCC(=O)N/N=C/c2ccc([N+](=O)[O-])o2)cc1 | -39% | -23% | u | -8%
Fc1ccc(N/N=C(/c2ccccc2)c2ccccn2)cc1 | 5% | 9% | -61* | 1%
CC(=O)Nc1ccc(/C(C)=N/NC(=O)C2CC2c2ccccc2)cc1 (configuration not stated) | 3% | 0.018µM* | -11 | -11%
O=C(c1ccco1)N1CCN(c2ncnc3c2oc2ccccc23)CC1 | u | u | 18 | 4%
COc1ccc(NC(=O)c2nc(S(=O)(=O)Cc3ccc(C)cc3)ncc2Cl)cc1 | u | u | -97* | u
Cc1cc(C(=O)N/N=C/c2ccc(Cl)c([N+](=O)[O-])c2)c(C)n1-c1ccc(F)cc1 | u | 13µM* | -93* | -32%
Cc1nc2ncccn2c1-c1csc(NCc2ccco2)n1 | -24% | 2% | 162 | 35µM*
CCn1c2ccccc2c2cc(NC(=O)COc3ccc(OC)cc3)ccc21 | u | -12% | -27 | -19%
COC(=O)[C@]12CCCCC=C1N(Cc1cccc3ccccc13)C(=O)[C@H](CC(=O)NCc1ccc(OC)c(OC)c1)C2 | x | x | -86* | 14µM*
Nc1nc2ccccc2n1Cc1ccc(Cl)c(Cl)c1 | 10µM* | 2%[46.1 µM] | 18 | u
Cc1ccc(CCNC(=O)CCc2nc3ccccc3[nH]2)cc1 | 5% | 2% | -2 | -11%
CCOC(=O)C1CSCCS(=O)(=O)N1Cc1ccc(Br)cc1 (configuration not stated) | x | -1%[46.1 µM] | -16 | x
O=C(CCl)Nc1cccc(S(=O)(=O)N2CCCCCC2)c1 | u | 7.9µM* | -97* | 25µM*
Cc1onc(C(=O)N2CCN(c3ccccc3)CC2)c1[N+](=O)[O-] | x | x | u | -9%
CO[C@@H]1C=CC23c4cc5c(cc4CO[C@]2(O)CN(C)[C@H]3C1)OCO5 (some centres not stated) | x | x | -16 | -6%
CC(=O)c1c(C)[nH]c(C(=O)OCC(=O)Nc2cc(C(F)(F)F)ccc2N2CCOCC2)c1C | u | 22µM* | -15 | -6%
Cc1cc(C)nc(/N=C(\N)Nc2ccc(OCCC(C)C)cc2)n1 | u | -19% | u | 8.9µM*
CCCNC(=O)c1cc(C2CCCN(S(=O)(=O)c3ccccc3)C2)on1 (configuration not stated) | x | x | -19 | -24%
COc1ccc(-n2c(N)cc(=O)[nH]c2=O)cc1 | 16%[46.1 µM] | 0% | x | -5%
CCN(CCO)c1ccc(Nc2cc(-c3ccc(-c4ccccc4)cc3)ncn2)cc1 | x | x | -8 | -22%
O=C(O)CCCCCN1C(=O)C(=O)/C(=C(/O)c2ccccc2)C1c1ccccc1 (configuration not stated) | 21% | -2% | -25 | -13%
CCCCOC(=O)/C=C\C(=O)OCCCC | x | x | 0 | -32%
Cn1c(=O)c2cc(NC(=O)NCCc3cccs3)ccc2n1Cc1ccccc1 | x | x | -77* | 14%
Cc1nc(N2CCC(C)CC2)c(C#N)c(C)c1[N+](=O)[O-] | -2%[46.1 µM] | u | -15 | -20%
SMILES | MARV entry inh | LASV entry inh | HCMV antiviral | FMDV antiviral
COc1ccccc1C=NNC(=O)NN=Cc1ccccc1OC | -4%[46.1 µM] | -6%[46.1 µM] | -38 | 14%
COc1cc2c(cc1OC)C(c1cccs1)N(C(=O)c1ccncc1)CC2 (configuration not stated) | u | u | 22 | 2%
O=S(=O)(NCC(Nc1ccc(Cl)cc1)c1ccccc1)c1ccc(Cl)cc1 (configuration not stated) | u | u | u | -3%
CCn1c(=O)c([N+](=O)[O-])c(Cl)c2ccccc21 | u | u | 248 | 22µM*
COc1ccc(-n2c(=S)[nH]c3cc(C(=O)NCCCN4CCCC4=O)ccc3c2=O)cc1OC | -13%[46.1 µM] | -12% | -99* | 13%
O=C(CSc1nc(-c2ccccc2)[nH]c1-c1ccccc1)Nc1ccc2c(c1)OCCO2 | u | u | -28 | 1%
CCN(CC)c1ccc(C2NC(=O)c3ccccc3N2)cc1 (configuration not stated) | u | 6.3µM* | -25 | 11µM*

Screening results (PubChem)
